# High-throughput results deposited in PubChem by Broad Institute.
# MITF inh: blocks MITF activity; TRPM1 promoter luciferase, luminescence, 24 h; inhibition, % (no concentration beside the values); hit rate 0.28% among 37,000; AID 2240; in the data active = inhibition above about 85%; inconclusive = no clear call, values can overlap the other calls; inactive = below about 68%;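 note: human melanocyte line stably carrying TRPM1 promoter luciferase reporter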
# Shh pathway inh: Sonic Hedgehog pathway inhibition. inhibition, % (no concentration beside the values). Shh-LIGHT2 Gli-luciferase reporter, 30 h. hit rate 2.1% among 22,000;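 active = mean inhibition across valid replicates above about 65%, limit read from the data; inconclusive = mean under the limit, yet half or more replicates past it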;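 note: pathway switched on by Shh-conditioned medium diluted 1 in 25 in low serum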
# NOMO-1 viab: STK33 inhibitor candidate reducing NOMO-1 cell viability | inhibition, % (concentration not given with the values) | hit rate 7.5% among 37,000 | AID 2330 | NOMO-1 AML viability, CellTiter-Glo luminescence, 72 h; in the data active = inhibition above about 80%; inconclusive = no clear call, values can overlap the other calls
# Active calls of the source: *; ? = inconclusive; . = no result given; ! = not active in a repeat. This is a sample that favours compounds with a hit; in the whole collection about 8.1% have one here.
SMILES,MITF inh,Shh pathway inh,NOMO-1 viab
CS(=O)(=O)N(CC(=O)Nc1cc(Cl)ccc1Oc1ccccc1)c1ccccc1Br,2,.,46
Cn1c(SCCCN2C(=O)c3cccc4cccc(c34)C2=O)nnc1-c1ccncc1,-63,.,13
O=C1c2ccccc2C(=O)N1CC12CC3CC(CC(C3)C1)C2,5,.,98*
C[C@@H]1CN([C@H](C)CO)C(=O)c2cccc(NC(=O)C3CC3)c2O[C@H]1CN(C)Cc1ccc(C(F)(F)F)cc1,9,26,64
O=C(Nc1ccc(Br)cc1)C12CC3CC(CC(C3)C1)C2,-2,-15,10
COc1cc(-c2oc3cc(O)c(OC)c(O)c3c(=O)c2OC)ccc1O,-38,-56,120*
O=c1c2ccccc2nc(SCc2ccc3c(c2)OCO3)n1-c1ccccc1,29,.,11
C[C@@H]1CN([C@@H](C)CO)C(=O)c2cccc(NC(=O)CCCCCC(=O)Nc3ccccc3N)c2O[C@@H]1CN(C)S(=O)(=O)c1ccc(Cl)cc1,12,.,121*
C[C@@H]1CN([C@@H](C)CO)C(=O)c2cccc(NC(=O)Nc3ccc(C(F)(F)F)cc3)c2O[C@@H]1CN(C)Cc1ccc(C(=O)O)cc1,-7,-16,-12
C[C@H]1CN([C@@H](C)CO)C(=O)c2cc(NC(=O)Nc3ccc(C(F)(F)F)cc3)ccc2O[C@H]1CN(C)C(=O)Nc1ccc2c(c1)OCO2,-20,12,42
C[C@H](CO)N1C[C@H](C)[C@H](CN(C)Cc2ccc3c(c2)OCO3)Oc2c(NC(=O)Nc3ccc(F)cc3)cccc2C1=O,17,-24,55
OCCN1CCN(CC(O)COc2ccc3c(c2)CCC3)CC1 (stereo not given),-10,.,32
C[C@@H]1CCCCO[C@@H](CN(C)Cc2ccc3c(c2)OCO3)[C@@H](C)CN([C@H](C)CO)C(=O)c2cc(NC(=O)Nc3ccc(F)cc3)ccc2O1,14,.,16
CC(=O)Nc1ccccc1NC(=O)CCN1C(=O)c2ccccc2C1=O,-7,.,-16
CC1(C)Cc2c(c(N3CCOCC3)nc3sc4c(SCc5nc6ccccc6[nH]5)ncnc4c23)CO1,15,.,28
CC(C)N(C(=O)CSc1nc2ccc(Cl)cc2[nH]1)c1ccccc1,8,.,4
C[C@@H]1CN([C@@H](C)CO)C(=O)c2cccc(NC(=O)Nc3ccc(F)cc3)c2O[C@@H]1CN(C)Cc1ccc(C(=O)Nc2ccccc2N)cc1,22,.,140*
NC(N)=NC(=O)c1nc(Cl)c(N)nc1N,-8,-12,31
N#CCC(=O)NCc1cccs1,15,-14,29
COc1ccc(S(=O)(=O)N(C)C[C@@H]2Oc3ccc(NC(=O)Nc4ccc(F)cc4)cc3CC(=O)N([C@H](C)CO)C[C@H]2C)cc1,10,-6,15
C[C@H]1CN([C@@H](C)CO)C(=O)Cc2cc(NC(=O)C3CC3)ccc2O[C@@H]1CN(C)Cc1ccc(C(=O)Nc2ccccc2N)cc1,-2,.,55
COC(=O)c1ccccc1NC(=O)c1ccc(Cl)c(S(=O)(=O)Nc2ccccc2C)c1,-1,.,35
NNC(=O)Cn1c2ccccc2c2ccccc21,3,.,100*
COc1ccc(C(=O)NC(c2ccccc2)c2ccccc2)cc1,7,23,32
C[C@@H]1CN([C@H](C)CO)C(=O)c2cccc(NC(=O)c3nc4ccccc4s3)c2O[C@H]1CN(C)S(=O)(=O)c1ccccc1,9,?,47
SMILES,MITF inh,Shh pathway inh,NOMO-1 viab
Cc1ccc(S(=O)(=O)NCCCO)cc1C(=O)O,-10,.,-20
COc1c(OC)c(O)c2c(=O)c(O)c(-c3ccccc3)oc2c1OC,-53,14,58
COc1ccc(NC(=O)Nc2ccc3c(c2)C(=O)N([C@@H](C)CO)C[C@@H](C)[C@@H](CN(C)Cc2ccc(Oc4ccccc4)cc2)O3)cc1,6,94*,117*
C[C@@H]1CN([C@H](C)CO)C(=O)Cc2cc(NS(=O)(=O)c3cccs3)ccc2O[C@@H]1CN(C)Cc1ccc(-c2ccccc2)cc1,-8,-30,34
O=C(NCCN1CCOCC1)C(=O)Nc1cccc(F)c1,-60,.,4
Cc1ccc(S(=O)(=O)Nc2ccc3c(c2)C(=O)N([C@H](C)CO)C[C@@H](C)[C@H](CN(C)Cc2ccc(Cl)c(Cl)c2)O3)cc1,19,.,104*
O=C1C(=O)N(Cc2ccco2)C(c2cccnc2)C1C(=O)c1cc2ccccc2o1 (stereo not given),18,.,-17
CCOC(=O)c1cnc(SCC(=O)Nc2ccc(Cl)cc2Cl)nc1N,17,.,71
C[C@H](CO)N1C[C@H](C)[C@H](CN(C)S(=O)(=O)c2ccc(F)cc2)Oc2ccc(NC(=O)Nc3ccc(F)cc3)cc2CC1=O,33,-104,126*
C[C@H]1CN([C@@H](C)CO)C(=O)Cc2cc(NC(=O)Nc3ccc(F)cc3)ccc2O[C@H]1CN(C)Cc1ccc(C(F)(F)F)cc1,-14,-23,126*
Cc1cccc(C)c1OCC(=O)Nc1cccc(C(=O)O)c1,21,.,2
CC1CCN(S(=O)(=O)c2ccc(NC(=O)c3ccc(C(C)(C)C)cc3)cc2)CC1,40,-61,114*
CCOc1ccc(NC(=O)CSc2nc(C)nc3sc4c(c23)CCCC4)cc1,15,.,28
C[C@H]1CN([C@@H](C)CO)C(=O)c2cccc(NC(=O)c3ccc(-c4nccs4)cc3)c2O[C@@H]1CN(C)Cc1ccc(C(=O)Nc2ccccc2N)cc1,40,.,124*
COc1ccc([N+](=O)[O-])cc1NC(=O)CN(c1ccccc1F)S(C)(=O)=O,-30,.,14
C[C@H](CO)N1C[C@H](C)[C@@H](CN(C)CC2CCCCC2)Oc2c(NC(=O)Nc3ccc(C(F)(F)F)cc3)cccc2C1=O,27,-73,121*
CC(=O)c1cccc(NC(=O)Cn2nc([N+](=O)[O-])c(Br)c2C)c1,-12,.,32
COc1ccc(C)cc1S(=O)(=O)N(C)CC(=O)Nc1cccc(C(F)(F)F)c1,11,.,-8
Cc1cc(C)nc(SC(C)C(=O)Nc2cccc3ccccc23)n1 (stereo not given),26,.,-10
COc1ccc(S(=O)(=O)Nc2ccc3c(c2)CC(=O)N([C@@H](C)CO)C[C@@H](C)[C@@H](CN(C)Cc2ccc(Cl)c(Cl)c2)O3)cc1,9,38,107*
CC(C)NC(=O)Nc1cccc2c1O[C@H](CN(C)Cc1ccc(Cl)c(Cl)c1)[C@H](C)CN([C@@H](C)CO)C2=O,-10,-3,12
CCc1ccccc1NC(=O)Cn1c(-c2nonc2N)nc2ccccc21,-5,.,21
Nc1cccc(-c2nnc(SCC(=O)Nc3cccc(Cl)c3)n2-c2ccccc2)c1,0,.,32
C[C@@H]1CN([C@H](C)CO)C(=O)c2cccc(NC(=O)Nc3ccc(F)cc3)c2O[C@H]1CN(C)S(=O)(=O)c1ccccc1,11,-5,3
CC(=O)OC1CCC2C3CCc4cc(O)ccc4C3CCC12C (stereo not given),12,?,99*
SMILES,MITF inh,Shh pathway inh,NOMO-1 viab
C[C@@H]1CN([C@@H](C)CO)C(=O)c2cccc(NS(=O)(=O)c3ccccc3)c2O[C@@H]1CN(C)Cc1ccc(C(=O)Nc2ccccc2N)cc1,22,.,129*
C[C@H]1CN([C@@H](C)CO)C(=O)c2cc(NC(=O)C3CCCCC3)ccc2O[C@@H]1CN(C)Cc1ccc(-c2ccccc2)cc1,13,3,100*
C[C@H](CO)N1C[C@H](C)[C@@H](CN(C)C(=O)Nc2cccc3ccccc23)Oc2c(NC(=O)Nc3ccc(C(F)(F)F)cc3)cccc2C1=O,13,-26,117*
C[C@H](CO)N1C[C@H](C)[C@@H](CN(C)Cc2ccc(C(=O)Nc3ccccc3N)cc2)Oc2c(NS(=O)(=O)c3ccc(F)cc3)cccc2C1=O,15,.,43
COc1cc(O)c(Oc2cc(C)cc(O)c2C(=O)O)c(CO)c1,-2,-2,25
COc1ccc(CC(=O)Nc2cccc(-c3nc4cc5ccccc5cc4[nH]3)c2)cc1,-3,.,135*
COc1ccc(CCNS(=O)(=O)c2cc([N+](=O)[O-])ccc2C)cc1OC,-17,.,14
